Data on 87 compounds can be found in PubChem BioAssay AID1259415 (National Center for Advancing Translational Sciences (NCATS), 2018).

SMILES strings stand for the structures. About 18,000 (4.4%) of roughly 410,000 compounds were called active. Roughly 7% stayed inconclusive and do not appear here. For the sample, actives were picked, then their nearest neighbours and some compounds at random. A number with no mark means an inactive call. Rule as the data show it: active = activity change below about -60%; inconclusive = no clear call, values can overlap the other calls; inactive = above about -39%.
% is scaled to controls: 0 for no effect and ±100 for the full control effect.

The test is described as follows: qHTS Assay for inhibitors of the human cytomegalovirus (HCMV). Particulars: HFF cells, HCMV-luciferase reporter, 72 h; at 57.5 µM; hits give low values. The method in brief: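 Inhibition of viral replication was scored as loss of reporter luminescence in HFFs infected with HCMV-luciferase (MOI 1 PFU/cell) for 72 h; compounds tested at 2 doses, normalized to buffer and Salinomycin controls.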
Background: In qHTS, concentration-response curves come from the screen itself.
As to `CCCc1nn2c(=O)cc(COC(=O)c3ccc(NC(=O)C(C)Oc4ccccc4)cc3)nc2s1` (configuration not stated), the activity change, negative = inhibition is -18.3%.
Regarding `CCN(CC)S(=O)(=O)c1nnc(NC(=O)COc2ccccc2Cl)s1`, the activity change, negative = inhibition was -5.69%.
With `Cc1cccc(C(=O)Nc2ccc(-c3nc4ccccc4s3)c(C)c2)c1` the figure was 55.1%.
`Cc1ccc(-c2nnc3c4ccccc4c(C)nn23)cc1NC(=O)c1cccc(Br)c1`: the activity change, negative = inhibition was 35.9%.
For `CCOC(=O)N1CCc2c(sc3c2C(=O)NC(c2ccccc2F)N3)C1` (configuration not stated), the activity change, negative = inhibition is -3.15%.
With `Cc1ccc(N(C)C(=O)C2CCN(S(=O)(=O)c3ccc4c(c3)CCCN4C(=O)C3CCC3)CC2)cc1` the figure was 8.58%; with `COc1cc2c(C(=O)N(C)c3cc(Cl)ccc3OC)cn(C)c(=O)c2cc1OC`, -37.5%.
As for `O=[N+]([O-])c1ccc(N2CCN(c3ccc(F)cc3)CC2)cn1`, the figure is -16.4%.
With `CC1=C[C@H]2Cc3cc(C)cc(C)c3S(=O)(=O)[C@@H]2C=C1` the figure was -67.4% (active); with `CCc1nc2ccc(C(=O)N3CCN(c4cc(Cl)ccc4C)CC3)cc2nc1CC`, 33.5%.
For `CCn1c(=O)c2cc(C(=O)Nc3cccc(C(C)=O)c3)sc2c2ccccc21`, the activity change, negative = inhibition is 8.05%.
Turning to `Cc1ccc(OCC(=O)Nc2ccc(OCc3cc(=O)n4c(C)csc4n3)cc2)cc1C`, the activity change, negative = inhibition was 18.3%.
As for `CC(=O)N1c2ccc(S(=O)(=O)N3CCCCCC3)cc2CC1C(=O)NCc1ccccc1C` (configuration not stated), the activity change, negative = inhibition was 8.34%.
Regarding `COc1ccc(-n2ncc3c2CC(C)(C)CC3NC(=O)CCc2c(C)nn(C)c2C)cc1` (configuration not stated), the activity change, negative = inhibition was -35%.
Turning to `Cc1ccnc(NC(=O)C2CCN(S(=O)(=O)c3c(C)c(C)cc(C)c3C)CC2)c1`, the activity change, negative = inhibition was -4.39%.
As for `COc1cccc(OCCOc2cccc(/C=N/n3cnnc3)c2)c1`, the figure is 27%; as for `COc1cc2[nH]c(=S)n(Cc3ccc(C)o3)c(=O)c2cc1OC`, -9.57%; as for `CCOC(=O)c1c(-c2cccc(C)c2)csc1NC(=O)c1c(-c2ccccc2)noc1C`, -94% (active).
As for `CCc1ccc(NC(=O)c2cnc3c(-c4ccccc4)c(C)nn3c2C)cc1`, the figure is -0.863%; as for `Cc1ccc(C(CC(=O)O)Nc2nc(N3CCCCC3)nc(N3CCCCC3)n2)cc1` (configuration not stated), -10.1%; as for `CCOC(=O)c1ccc(NC(=O)CCS(=O)(=O)c2ccc3c(c2)oc(=O)n3C)cc1`, 0.775%.
`Cc1ccc(CCNC(=O)c2ccc3c(c2)N(Cc2cc(C)ccc2C)C(=O)c2ccccc2S3=O)cc1` (configuration not stated): the activity change, negative = inhibition was -0.139%.
In the case of `O=C(NC1C2CC3CC(C2)CC1C3)c1ccc(N2CCNCC2)c([N+](=O)[O-])c1` (configuration not stated), the activity change, negative = inhibition was 6.12%.
With `COCCNC(=O)CSc1nc(-c2ccccc2)[nH]c1-c1ccc(C)cc1` the figure was -25.2%; with `O=C(NCC12CC3CC(CC(C3)C1)C2)c1cc2nc(-c3ccccc3)cc(C(F)(F)F)n2n1`, -2.2%.
Take `COc1ccc(NC(=O)c2sc3nc[nH]c(=O)c3c2C)cc1`: the activity change, negative = inhibition was 52.3%.
As for `O=C(CCC(=O)N/N=C/c1ccc(Br)o1)N/N=C/c1ccc(Br)o1`, the activity change, negative = inhibition is -61.8% (active).
With `CC(=O)N1CCc2c(sc(NC(=O)CCS(=O)(=O)c3ccc(C)cc3)c2C(N)=O)C1` the figure was 5.61%.
As for `COC(=O)c1ccc(C(=O)NC2CC(C)(C)Cc3c2cnn3-c2ccc(F)cc2)nc1` (configuration not stated), the figure is 29.8%; as for `Cc1ccc(S(=O)(=O)N2CCC(C(=O)Nc3cc(C)ccc3C)CC2)cc1`, 10.8%.
As for `COc1ccccc1N(CC(=O)N/N=C(\C)c1ccccc1O)S(=O)(=O)c1ccc(C)cc1`, the figure is -68.7% (active); as for `COc1ccc(NC(C)=O)cc1NC(=O)CN1CCN(c2ccc(F)cc2)CC1`, -5.69%; as for `COC(=O)CN1C(=O)CSc2ccc(S(=O)(=O)Nc3cc(C)ccc3C)cc21`, -71.2% (active).
As to `O=C(CO/N=C/c1ccccc1O)NNC(=O)c1ccccc1Cl`, the activity change, negative = inhibition is 35%.
`CN1CCN(CCCNC(=O)c2ccc(/C=C3\Oc4ccccc4N(Cc4ccc(Cl)cc4)C3=O)cc2)CC1`: the activity change, negative = inhibition is -110% (active).
With `Cc1ccc(C(C)C)cc1OCCN1CCCC1` the figure was 2.84%; with `Cc1ccc2oc(=O)c3cnn(CC(=O)NCc4ccccc4Cl)c3c2c1`, -4.14%.
`CC(=O)N1CCN(c2ccc(NCc3ccc(C(C)C)cc3)cc2)CC1`: the activity change, negative = inhibition was -36.3%.
With `COc1ccc(C(=O)N2CCN(c3ncccn3)CC2)cc1S(=O)(=O)N1CCOCC1` the figure was 63%.
With `O=C(NN1C(=O)C2CCCCC2C1=O)c1ccco1` (configuration not stated) the figure was 3.07%; with `COc1ccc(OCc2n[nH]c(=S)n2N)cc1`, 39.1%; with `CC(C)(C)c1cc(C(=O)N/N=C/c2ccc([N+](=O)[O-])s2)n[nH]1`, -73.9% (active).
Consider `COc1ccc(C(=O)Nc2ccc(-n3nncc3-c3ccccc3)cc2)cc1OC`, for which the activity change, negative = inhibition is -6.64%.
With `Cc1oc2c(c1C(=O)N1CCOCC1)C(=O)c1ccccc1C2=O`, the activity change, negative = inhibition was -101% (active).
With `COC(=O)C1=C(C)N(C(C)c2ccccc2)C(=O)/C1=C\c1ccco1` (configuration not stated) the figure was 29.2%.
As to `O=C1NC(c2cc3c(cc2Cl)OCO3)Oc2ccccc21` (configuration not stated), the activity change, negative = inhibition was 17.7%.
Take `CCCc1cc(=O)n2[nH]c(NCc3ccc(CC)cc3)nc2n1`: the activity change, negative = inhibition is -6.39%.
With `Cc1ccc(NC(=O)CCCn2c(=O)c3cccn3c3ccccc32)cc1Cl` the figure was 4.78%; with `COc1ccc2c(c1)C=C(C(=O)NCc1cc(Br)ccc1OC)CO2`, -22.6%; with `Cc1[nH]c(N)nc(=S)c1CCCNc1ccccc1`, -99.8% (active).
With `COc1ccc(-c2cn3nc(N4CCCC(C(=O)NCCCOC(C)C)C4)sc3n2)cc1` (configuration not stated) the figure was 0%; with `CCc1ccc(N(CC(=O)Nc2sc3c(c2C(=O)OC)CCCC3)S(C)(=O)=O)cc1`, 40.2%.
As for `CCc1ccccc1NC(=O)c1ccc2nc(CCc3ccccc3)oc2c1`, the figure is 30%.
Consider `CCCc1cc(=O)[nH]c(SCC(=O)c2c(N)n(CC(C)C)c(=O)n(C)c2=O)n1`, for which the activity change, negative = inhibition is -60.6% (active).
As for `Cc1ncsc1CCCl`, the figure is -26.8%; as for `COc1ccc(S(=O)(=O)N[C@H]2CC[C@@]34CCCN3C(=O)CCC[C@H]4[C@H]2Cc2ccccc2)cc1`, -13.9%.
With `COC(=O)c1nn(-c2cccc(Cl)c2)ccc1=O` the figure was -24.4%; with `CCc1ccc(Nc2n[n+](-c3ccccc3)c(-c3cccc(Cl)c3Cl)s2)cc1`, -69.1% (active); with `Cc1ncoc1C(=O)NCCC(c1ccccc1)c1ccccc1`, -6.8%.
On to `CCn1cc(C(=O)NCCc2ccccc2)c(=O)c2cc(S(=O)(=O)N3CCCCCC3)ccc21`, for which the activity change, negative = inhibition is -9.08%.
As for `Cn1nnnc1SCCCNCc1ccc(Cl)cc1`, the activity change, negative = inhibition is 5.82%.
As for `CCCn1c2ccccc2c2cnn(CC(=O)N(CC)c3cc(C)ccc3C)c(=O)c21`, the figure is -37.8%; as for `O=C(Nc1ccc(Cl)cc1C(=O)c1ccccc1)c1cc(Cl)cc(Cl)c1`, 5.04%; as for `Cc1sc2ncn(CC(=O)N3CCN(c4ccc(F)cc4)CC3)c(=O)c2c1S(=O)(=O)N1CCN(c2ncccn2)CC1`, -4.66%.
Consider `Cc1ccc(C(O)c2nnc(Nc3cccc(Oc4ccccc4)c3)s2)cc1` (configuration not stated), for which the activity change, negative = inhibition was -5.85%.
On to `NS(=O)(=O)c1ccc2nc(NC(=O)COc3ccccc3)sc2c1`, for which the activity change, negative = inhibition is -8.44%.
As to `CCn1cc(C(=O)N2CC=C(c3ccccc3)CC2)c(=O)c2ccc(C)nc21`, the activity change, negative = inhibition was -108% (active).
`COc1ccc(NC(=O)C2Cc3c(-c4cccc(NC(C)=O)c4)ccnc3O2)cc1OC` (configuration not stated): the activity change, negative = inhibition was -67.8% (active).
As for `O=C(/C=C/c1ccc(OCc2c(F)cccc2Cl)cc1)N1CCOCC1`, the activity change, negative = inhibition was -85.8% (active).
For `O=S(=O)(c1ccc(Cl)cc1)c1nnn2c1nc(NC1CCCC1)c1sccc12`, the activity change, negative = inhibition was 21.2%.
With `O=C(C1CC1)N1CCc2cc(Br)cc(S(=O)(=O)N3CCN(c4ccccc4F)CC3)c21` the figure was 6.64%; with `CN1CCN(Cc2nc3c(c(=O)n(C)c(=O)n3C)n2Cc2cccc3ccccc23)CC1`, -10.2%; with `Cc1nc(Nc2ccc3c(c2)OCCO3)c2nnn(Cc3ccccc3Cl)c2n1`, -91.8% (active).
On to `N#Cc1nc(/C=C/c2ccc(F)cc2)oc1NCc1ccc(F)cc1`, for which the activity change, negative = inhibition was -13.8%.
As for `CC(C)C(OC(=O)c1cccs1)C(=O)NC1CCCCC1` (configuration not stated), the figure is 55.6%.
Take `C#CCOc1ccc(C2CC(=O)Nc3c2c(C)nn3-c2nc(C)cc(C)n2)cc1` (configuration not stated): the activity change, negative = inhibition is -10.8%.
As for `O=C(NCCCN1CCN(c2ccc(F)cc2)CC1)Nc1ccc([N+](=O)[O-])cc1`, the activity change, negative = inhibition was -37.5%.
Regarding `CCOC(=O)[C@]12CCC=C1N(Cc1cccc3ccccc13)C(=O)[C@H](CC(=O)NCc1cccc(C(F)(F)F)c1)C2`, the activity change, negative = inhibition is 19.4%.
Turning to `CN(C)c1ccc(NC(=S)N(CCc2ccccc2)C2CC(=O)N(c3c(Cl)cccc3Cl)C2=O)cc1` (configuration not stated), the activity change, negative = inhibition is -21.4%.
As for `COc1ccc(NC(=O)C(C)SCc2ccccc2)cc1` (configuration not stated), the figure is -10.8%; as for `CNC[C@H]1OCc2cnnn2CCCC(=O)N([C@H](C)CO)C[C@@H]1C`, -9.25%.
As for `O=C(CSc1cccc2cccnc12)N/N=C/c1cccnc1`, the figure is -101% (active); as for `COc1cccc(C(c2c(O)cc(C)n(Cc3ccco3)c2=O)N2CCN(c3ccccc3)CC2)c1` (configuration not stated), 7.72%; as for `COc1ccc(-c2ccc(Nc3ccc(S(=O)(=O)N4CCCC4)cc3)nn2)cc1OC`, -67% (active).
As for `CCc1cccc(NC(=O)CN(C)S(=O)(=O)c2ccc3[nH]c4c(c3c2)CCCC4)c1`, the activity change, negative = inhibition is 3.8%.
With `COc1cccc(N2CCN(S(=O)(=O)c3ccc4c(c3)CCCN4C(C)=O)CC2)c1`, the activity change, negative = inhibition is -9.24%.
On to `O=S1(=O)c2c(cccc2N2CCCC2)O[C@H](COCc2ccccc2)CN1C1CC1`, for which the activity change, negative = inhibition is -34%.
